# Where “and” joins values, the source holds several entries; their conditions need not be identical. Equal values may be shown once. Among all 220,000 compounds or so, about 910 (0.41%) were called active.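 Rule for the calls: active = primary inhibition above the hit cutoff, then over 50% inhibition at one or more dose response concentrations (cut at about 23% in these data, passing the limit was not always enough); inconclusive = conflicting primary data, or primary hits not chosen for dose response; inactive = low primary inhibition, or under 50% at every dose.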 The sample as a whole holds a higher share of actives than the screen did. Entries with a potency or affinity are not part of this list. The source holds several records for some structures; these can differ, active in one and inactive in another.
# Biological target: Aminopeptidase N (Plasmodium falciparum (isolate 3D7)) (UniProt O96935)
# Sequence (O96935 whole entry, looked up): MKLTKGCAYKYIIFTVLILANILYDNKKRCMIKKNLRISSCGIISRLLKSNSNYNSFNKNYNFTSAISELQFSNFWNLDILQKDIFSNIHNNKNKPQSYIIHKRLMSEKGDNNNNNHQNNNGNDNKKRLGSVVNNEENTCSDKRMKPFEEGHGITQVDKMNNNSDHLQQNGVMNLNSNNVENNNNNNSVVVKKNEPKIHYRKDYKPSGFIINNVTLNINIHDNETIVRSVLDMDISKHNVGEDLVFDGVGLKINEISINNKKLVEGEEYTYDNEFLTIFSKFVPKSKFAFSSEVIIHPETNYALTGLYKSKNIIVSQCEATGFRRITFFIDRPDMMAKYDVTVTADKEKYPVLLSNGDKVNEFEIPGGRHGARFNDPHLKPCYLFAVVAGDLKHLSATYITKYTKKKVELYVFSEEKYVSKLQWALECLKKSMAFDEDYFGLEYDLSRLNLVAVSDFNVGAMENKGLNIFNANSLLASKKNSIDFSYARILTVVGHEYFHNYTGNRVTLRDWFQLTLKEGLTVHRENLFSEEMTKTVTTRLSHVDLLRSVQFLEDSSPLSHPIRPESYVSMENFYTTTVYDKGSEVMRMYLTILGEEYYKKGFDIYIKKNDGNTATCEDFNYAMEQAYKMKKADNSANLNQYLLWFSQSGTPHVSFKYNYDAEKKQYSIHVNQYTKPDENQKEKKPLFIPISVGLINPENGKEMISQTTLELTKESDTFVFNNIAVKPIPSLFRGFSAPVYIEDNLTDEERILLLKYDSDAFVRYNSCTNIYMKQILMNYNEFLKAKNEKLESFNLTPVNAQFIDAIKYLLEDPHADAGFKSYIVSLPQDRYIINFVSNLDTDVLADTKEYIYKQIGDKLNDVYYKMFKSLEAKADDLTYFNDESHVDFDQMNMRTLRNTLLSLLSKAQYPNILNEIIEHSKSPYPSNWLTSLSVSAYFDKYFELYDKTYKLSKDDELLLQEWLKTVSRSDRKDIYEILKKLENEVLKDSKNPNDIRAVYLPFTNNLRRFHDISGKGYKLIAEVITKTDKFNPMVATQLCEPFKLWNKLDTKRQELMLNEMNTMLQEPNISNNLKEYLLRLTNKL
# Assay: P. falciparum M1AAP inhibitors, biochemical, fluorogenic H-Leu-NHMec substrate, 1536-well (AID 1445);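 note: plate controls were DMSO full reaction for no effect and no enzyme background for full effect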
# Settings: recombinant M1AAP, H-Leu-NHMec fluorogenic kinetic assay; at 30 µM, stronger effect = higher value unless noted
row,Compound,inhibition
1,CCCCCCn1c(N2CCC(C(N)=O)CC2)nc2c1c(=O)[nH]c(=O)n2C,-0.78% (inactive)
2,Cc1ccc(/C=N/NC(=O)C(c2ccncc2)N2CCOCC2)cc1 (stereo unspecified),2.18% (inactive)
3,Cc1cc(=O)[nH]c(-c2ccccc2O)n1,10.9% (inactive)
4,O=C(CCC1CCCN(C(=O)c2ccncc2)C1)NCc1ccc(F)c(F)c1 (stereo unspecified),1.64% (inactive)
5,Cc1noc(NS(=O)(=O)c2ccc(NC(=O)CCN3C(=O)c4ccccc4C3=O)cc2)c1C,12.8% (inactive)
6,CCCCC1(C)OC(=O)C(=Cc2ccc(-c3ccc(Cl)c(C(=O)O)c3)o2)C(=O)O1 (stereo unspecified),9.08% (inactive)
7,CC(=O)C(C)Oc1ccc2c3c(c(=O)oc2c1)CCCC3 (stereo unspecified),1.79% (inactive)
8,Cn1c(=O)[nH]c(=O)c2c1nc(N1CCCCC1)n2C/C=N/NC(=O)c1cc(Br)ccc1O,20.9% (inactive)
9,O=C(CSc1ncn[nH]1)NN(c1ccccc1)c1ccccc1,0.8% (inactive)
10,CC(C)CC1=NN2C(=N)/C(=C\c3coc4ccccc4c3=O)C(=O)N=C2S1,58% (inactive)
11,O=C(N1CCOCC1)C1(c2ccc(Cl)cc2)CCCC1,-5.21% (inactive)
12,COc1ccc(C)cc1NC(=O)Cn1cnnn1,2.9% (inactive)
13,Cc1cc(C)n(-c2ccc(Oc3ccccc3)c(S(=O)(=O)O)c2)n1,1.18% (inactive)
14,COc1cc(/C=C2\SC(N)=NC2=O)ccc1OCC(=O)Nc1ccc(C)cc1,10% (inactive)
15,Cc1cc(NS(=O)(=O)c2ccc(Nc3nc(-c4sc(C)nc4C)cs3)cc2)no1,23.9% (active)
16,Cc1cc(C(=O)NCc2cccs2)nn1C,3.72% (inactive)
17,CC(=NCc1cccnc1)C1=C(O)c2ccccc2C1=O,4.58% (inactive)
18,Cc1ccc(N2NC(=O)/C(=C/c3ccc(-c4ccc(Cl)c(C(=O)O)c4)o3)C2=O)cc1,5.62% (inactive)
19,COc1ccc2c(c1)C=C(CN1CCN(C(C)C)C(CCO)C1)CO2 (stereo unspecified),-13.9% (inactive)
20,O=C(O)c1cc(-c2ccco2)nc2ccc(Br)cc12,5.53% (inactive) and 27.5% (active)
21,COc1cc(/C=C(\C#N)c2nc3ccc(C)cc3[nH]2)c([N+](=O)[O-])cc1OC,14.8% (inactive)
22,Cc1cccc(C)c1OCC(=O)NCc1nnc(SCC(=O)NC2CCCCC2C)n1C (stereo unspecified),24.1% (active)
23,COC(=O)c1ccc(Sc2ccc(C)cc2)c(N)c1,11.3% (inactive)
24,Cc1c(/C=N/NC(=O)c2cc(C(C)(C)C)[nH]n2)c2ccccc2n1C,4.3% (inactive)
25,O=C(COC(=O)/C=C/c1ccc(S(=O)(=O)N2CCOCC2)cc1)NCc1ccccc1,7.02% (inactive)
26,CCCn1c2c(c(O)c(C(=O)Nc3ncccc3C)c1=O)CCCC2,5.08% (inactive)

# From PubChem BioAssay AID1445 (SRMLSC, 2008)
